Experimental data taken from the supplement of paper PMC11732987, “Enantioselective OTUD7B fragment discovery through chemoproteomics screening and high-throughput optimisation” (Communications Chemistry, 2025).

Assays:
Experiment in all cases: log2 ratio of Biotin-Ahx-Ub-VS probe labelling (fragment/DMSO); higher = less target engagement (more negative = stronger competition), active = hit call of the paper (q ≤ 0.05, log2 ratio ≤ -1)
Conditions in all cases: compound concentration: 200 uM; treatment time: 3 h
USP42 = biological target: T1, USP42 (UniProt Q9H9J4)
T1 sequence (whole entry): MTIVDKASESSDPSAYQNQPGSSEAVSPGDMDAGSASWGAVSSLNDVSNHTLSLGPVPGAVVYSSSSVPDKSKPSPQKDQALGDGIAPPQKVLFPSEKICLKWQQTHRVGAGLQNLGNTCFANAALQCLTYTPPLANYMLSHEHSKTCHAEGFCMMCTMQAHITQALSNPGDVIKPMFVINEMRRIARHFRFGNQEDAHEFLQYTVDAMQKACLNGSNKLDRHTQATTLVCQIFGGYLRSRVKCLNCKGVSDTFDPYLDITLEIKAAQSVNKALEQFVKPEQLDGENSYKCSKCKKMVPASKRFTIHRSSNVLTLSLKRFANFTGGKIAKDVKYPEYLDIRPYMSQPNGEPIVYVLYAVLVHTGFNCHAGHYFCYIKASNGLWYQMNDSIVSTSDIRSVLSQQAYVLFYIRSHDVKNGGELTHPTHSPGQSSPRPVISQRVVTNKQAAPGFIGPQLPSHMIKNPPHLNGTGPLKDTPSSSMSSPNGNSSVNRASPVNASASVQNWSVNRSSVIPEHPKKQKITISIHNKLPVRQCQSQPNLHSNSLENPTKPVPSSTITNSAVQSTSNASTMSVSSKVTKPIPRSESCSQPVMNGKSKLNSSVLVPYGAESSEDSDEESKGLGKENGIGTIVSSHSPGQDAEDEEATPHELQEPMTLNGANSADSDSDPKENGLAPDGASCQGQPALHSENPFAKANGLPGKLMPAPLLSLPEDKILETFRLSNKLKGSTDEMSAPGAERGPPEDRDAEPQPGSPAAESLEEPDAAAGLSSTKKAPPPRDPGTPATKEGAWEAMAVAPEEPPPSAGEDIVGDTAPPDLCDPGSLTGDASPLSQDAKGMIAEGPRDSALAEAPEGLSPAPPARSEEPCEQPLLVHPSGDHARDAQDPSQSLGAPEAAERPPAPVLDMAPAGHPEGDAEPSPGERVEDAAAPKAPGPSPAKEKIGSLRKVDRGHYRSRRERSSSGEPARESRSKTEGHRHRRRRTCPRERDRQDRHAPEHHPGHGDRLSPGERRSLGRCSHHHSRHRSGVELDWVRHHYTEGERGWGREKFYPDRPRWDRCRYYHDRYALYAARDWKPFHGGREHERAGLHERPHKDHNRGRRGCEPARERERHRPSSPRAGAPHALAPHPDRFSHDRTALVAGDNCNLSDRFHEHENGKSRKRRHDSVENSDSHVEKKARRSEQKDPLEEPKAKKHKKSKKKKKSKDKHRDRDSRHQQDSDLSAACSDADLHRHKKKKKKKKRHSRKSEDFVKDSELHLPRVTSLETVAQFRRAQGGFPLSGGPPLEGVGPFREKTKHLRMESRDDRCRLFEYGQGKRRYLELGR
How it was run: (§1)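 HEK293T lysate (495 µg per sample, in Tris/CHAPS/IGEPAL buffer with protease inhibitors) was exposed in triplicate for 3 h to fragment at 200 µM or to vehicle, then to Biotin-Ahx-Ub-VS at 0.5 µM final for 1 h. Labelled DUBs were enriched on NeutrAvidin, digested with LysC and trypsin, and analysed by diaPASEF LC-MS/MS. Spectronaut label-free quantities were normalised to the global median, and values are average log2 ratios of fragment over vehicle from an unpaired t-test. Only proteins with ≥2 unique peptides were used.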

USP46 = USP46 (UniProt P62068)
How it was run: as §1

USP47 = biological target: T2, USP47 (UniProt Q96K76)
T2 sequence (whole entry): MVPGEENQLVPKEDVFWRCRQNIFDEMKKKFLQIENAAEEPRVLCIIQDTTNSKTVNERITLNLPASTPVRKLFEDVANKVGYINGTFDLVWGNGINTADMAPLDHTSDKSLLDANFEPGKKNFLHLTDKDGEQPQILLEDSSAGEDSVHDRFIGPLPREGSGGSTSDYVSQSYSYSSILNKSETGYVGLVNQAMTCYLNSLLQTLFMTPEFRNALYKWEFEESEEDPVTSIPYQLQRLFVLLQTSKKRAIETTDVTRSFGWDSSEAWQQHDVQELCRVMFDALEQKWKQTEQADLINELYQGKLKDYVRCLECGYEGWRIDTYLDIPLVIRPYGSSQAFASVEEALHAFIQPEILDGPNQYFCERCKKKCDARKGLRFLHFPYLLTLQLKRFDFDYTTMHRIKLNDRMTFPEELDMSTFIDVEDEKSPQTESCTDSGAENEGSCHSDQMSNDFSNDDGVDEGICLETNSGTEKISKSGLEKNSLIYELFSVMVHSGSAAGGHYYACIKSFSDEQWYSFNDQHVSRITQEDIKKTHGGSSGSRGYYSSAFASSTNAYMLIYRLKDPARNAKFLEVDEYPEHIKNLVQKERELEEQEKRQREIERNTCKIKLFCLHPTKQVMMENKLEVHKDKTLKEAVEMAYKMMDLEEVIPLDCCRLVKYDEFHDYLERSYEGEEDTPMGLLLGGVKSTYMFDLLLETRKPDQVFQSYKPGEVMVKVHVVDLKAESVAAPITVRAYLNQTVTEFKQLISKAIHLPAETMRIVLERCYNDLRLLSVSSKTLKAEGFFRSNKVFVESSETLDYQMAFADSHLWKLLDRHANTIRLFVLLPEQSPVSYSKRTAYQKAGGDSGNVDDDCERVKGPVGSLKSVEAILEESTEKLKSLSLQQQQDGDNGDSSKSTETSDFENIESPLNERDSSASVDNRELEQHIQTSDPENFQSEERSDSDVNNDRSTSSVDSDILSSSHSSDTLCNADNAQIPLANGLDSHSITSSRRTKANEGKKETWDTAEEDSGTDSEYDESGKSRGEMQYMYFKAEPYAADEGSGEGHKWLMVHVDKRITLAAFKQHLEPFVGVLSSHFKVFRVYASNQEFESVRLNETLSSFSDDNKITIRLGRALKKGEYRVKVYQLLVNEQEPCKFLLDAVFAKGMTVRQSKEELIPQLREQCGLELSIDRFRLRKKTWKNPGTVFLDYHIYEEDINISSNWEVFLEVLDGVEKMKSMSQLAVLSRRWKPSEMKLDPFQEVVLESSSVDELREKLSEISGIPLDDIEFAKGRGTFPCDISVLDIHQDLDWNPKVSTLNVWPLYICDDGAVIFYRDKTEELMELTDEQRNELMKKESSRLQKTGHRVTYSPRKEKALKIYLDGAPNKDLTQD
How it was run: as §1

USP48 = biological target: T3, USP48 (UniProt Q86UV5)
T3 sequence (whole entry): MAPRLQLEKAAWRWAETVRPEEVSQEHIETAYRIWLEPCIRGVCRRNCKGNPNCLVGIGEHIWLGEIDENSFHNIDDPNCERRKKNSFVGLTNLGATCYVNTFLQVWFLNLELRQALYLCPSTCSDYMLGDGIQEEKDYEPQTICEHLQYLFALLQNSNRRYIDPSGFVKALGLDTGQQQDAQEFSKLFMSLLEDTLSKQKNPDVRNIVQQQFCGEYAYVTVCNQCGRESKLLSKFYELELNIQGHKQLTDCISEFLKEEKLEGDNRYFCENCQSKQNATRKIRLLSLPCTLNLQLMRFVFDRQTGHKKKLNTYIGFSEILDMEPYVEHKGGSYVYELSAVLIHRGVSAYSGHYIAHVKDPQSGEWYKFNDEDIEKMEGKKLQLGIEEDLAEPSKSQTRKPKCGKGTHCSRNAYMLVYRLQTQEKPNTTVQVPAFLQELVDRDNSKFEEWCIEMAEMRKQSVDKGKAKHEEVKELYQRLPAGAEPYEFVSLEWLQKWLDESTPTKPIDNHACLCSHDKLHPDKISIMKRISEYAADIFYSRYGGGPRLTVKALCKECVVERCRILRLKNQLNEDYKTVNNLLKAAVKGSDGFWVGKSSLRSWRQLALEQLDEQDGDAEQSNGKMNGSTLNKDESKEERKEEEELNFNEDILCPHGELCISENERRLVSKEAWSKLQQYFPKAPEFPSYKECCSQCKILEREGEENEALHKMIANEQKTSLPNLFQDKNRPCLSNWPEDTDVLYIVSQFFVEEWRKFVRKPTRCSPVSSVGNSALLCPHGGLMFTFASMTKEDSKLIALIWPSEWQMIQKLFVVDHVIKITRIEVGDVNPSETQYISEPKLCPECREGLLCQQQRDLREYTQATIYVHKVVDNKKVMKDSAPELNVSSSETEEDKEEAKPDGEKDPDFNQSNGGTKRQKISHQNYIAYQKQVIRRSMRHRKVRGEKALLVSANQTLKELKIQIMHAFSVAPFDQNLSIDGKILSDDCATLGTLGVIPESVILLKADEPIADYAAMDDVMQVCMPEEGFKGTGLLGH
How it was run: as §1

USP5 = biological target: T4, USP5 (UniProt P45974)
T4 sequence (whole entry): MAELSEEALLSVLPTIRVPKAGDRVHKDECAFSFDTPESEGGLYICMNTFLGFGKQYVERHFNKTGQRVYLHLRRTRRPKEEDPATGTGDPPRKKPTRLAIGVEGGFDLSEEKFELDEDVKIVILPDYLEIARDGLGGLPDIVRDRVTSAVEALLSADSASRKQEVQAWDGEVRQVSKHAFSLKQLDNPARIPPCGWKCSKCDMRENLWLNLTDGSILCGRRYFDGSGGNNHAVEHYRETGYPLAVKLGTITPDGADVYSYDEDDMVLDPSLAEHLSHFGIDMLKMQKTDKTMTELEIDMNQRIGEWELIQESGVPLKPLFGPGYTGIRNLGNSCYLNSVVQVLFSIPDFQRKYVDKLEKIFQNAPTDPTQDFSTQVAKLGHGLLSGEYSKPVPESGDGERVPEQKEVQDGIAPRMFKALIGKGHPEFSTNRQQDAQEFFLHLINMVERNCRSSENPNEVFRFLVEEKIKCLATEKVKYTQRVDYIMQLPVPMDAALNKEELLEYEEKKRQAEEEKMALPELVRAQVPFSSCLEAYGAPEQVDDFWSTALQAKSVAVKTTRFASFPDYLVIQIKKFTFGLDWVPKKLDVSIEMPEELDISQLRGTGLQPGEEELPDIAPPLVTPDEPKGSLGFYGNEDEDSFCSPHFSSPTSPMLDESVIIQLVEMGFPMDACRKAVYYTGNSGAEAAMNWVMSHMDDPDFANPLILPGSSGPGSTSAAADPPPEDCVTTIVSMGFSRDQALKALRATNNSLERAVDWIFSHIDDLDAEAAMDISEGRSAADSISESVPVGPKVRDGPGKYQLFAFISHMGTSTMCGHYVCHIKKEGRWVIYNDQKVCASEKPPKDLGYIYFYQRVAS
How it was run: as §1

USP54 = USP54 (UniProt Q70EL1)
How it was run: as §1

USP7 = USP7 (UniProt Q93009)
How it was run: as §1

USP8 = biological target: T5, USP8 (UniProt P40818)
T5 sequence (whole entry): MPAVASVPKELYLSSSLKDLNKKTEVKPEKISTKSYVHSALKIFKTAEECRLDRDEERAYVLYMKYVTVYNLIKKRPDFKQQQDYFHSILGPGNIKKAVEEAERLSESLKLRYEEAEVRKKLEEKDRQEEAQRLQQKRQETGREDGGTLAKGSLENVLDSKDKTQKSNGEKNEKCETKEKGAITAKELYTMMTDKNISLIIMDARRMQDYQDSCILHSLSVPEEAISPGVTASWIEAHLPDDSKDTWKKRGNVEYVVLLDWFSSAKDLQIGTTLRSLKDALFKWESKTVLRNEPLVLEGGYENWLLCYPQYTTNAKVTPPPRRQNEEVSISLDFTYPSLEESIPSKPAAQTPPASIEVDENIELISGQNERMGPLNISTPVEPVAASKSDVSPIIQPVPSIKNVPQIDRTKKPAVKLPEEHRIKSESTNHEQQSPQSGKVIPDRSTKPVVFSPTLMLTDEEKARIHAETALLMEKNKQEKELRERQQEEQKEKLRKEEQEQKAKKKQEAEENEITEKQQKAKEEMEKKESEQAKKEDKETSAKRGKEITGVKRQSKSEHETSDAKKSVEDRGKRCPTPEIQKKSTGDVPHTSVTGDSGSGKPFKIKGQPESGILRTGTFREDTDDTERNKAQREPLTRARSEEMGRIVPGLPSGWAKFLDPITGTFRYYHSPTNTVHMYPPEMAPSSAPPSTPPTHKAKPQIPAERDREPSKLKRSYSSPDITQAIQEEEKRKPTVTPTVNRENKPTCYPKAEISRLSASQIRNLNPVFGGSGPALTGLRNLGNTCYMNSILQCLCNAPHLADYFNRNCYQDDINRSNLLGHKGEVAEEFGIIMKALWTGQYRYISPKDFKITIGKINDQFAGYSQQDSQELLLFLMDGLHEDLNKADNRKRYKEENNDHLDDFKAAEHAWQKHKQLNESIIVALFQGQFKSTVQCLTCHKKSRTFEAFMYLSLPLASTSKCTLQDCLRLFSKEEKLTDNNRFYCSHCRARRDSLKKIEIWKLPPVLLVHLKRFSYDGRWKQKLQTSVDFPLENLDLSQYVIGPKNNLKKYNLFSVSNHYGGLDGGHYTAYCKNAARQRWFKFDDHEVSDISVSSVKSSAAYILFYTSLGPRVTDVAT
How it was run: as §1

USP9X = USP9X (UniProt Q93008)
How it was run: as §1

UniProt O00487 = biological target: UniProt O00487
How it was run: as §1

Measured: log2 ratio of Biotin-Ahx-Ub-VS probe labelling

Chain of USP46 (P62068 whole entry): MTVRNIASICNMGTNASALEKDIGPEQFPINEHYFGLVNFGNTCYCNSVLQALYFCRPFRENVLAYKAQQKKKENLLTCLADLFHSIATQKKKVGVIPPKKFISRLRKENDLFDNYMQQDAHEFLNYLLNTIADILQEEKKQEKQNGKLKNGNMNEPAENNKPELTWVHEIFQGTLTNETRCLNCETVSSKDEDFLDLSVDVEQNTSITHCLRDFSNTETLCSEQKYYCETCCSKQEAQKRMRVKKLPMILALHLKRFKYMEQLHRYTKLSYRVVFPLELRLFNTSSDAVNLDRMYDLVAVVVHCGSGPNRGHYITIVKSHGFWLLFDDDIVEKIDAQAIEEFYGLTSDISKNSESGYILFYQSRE
Chain of UniProt O00487 (O00487 whole entry): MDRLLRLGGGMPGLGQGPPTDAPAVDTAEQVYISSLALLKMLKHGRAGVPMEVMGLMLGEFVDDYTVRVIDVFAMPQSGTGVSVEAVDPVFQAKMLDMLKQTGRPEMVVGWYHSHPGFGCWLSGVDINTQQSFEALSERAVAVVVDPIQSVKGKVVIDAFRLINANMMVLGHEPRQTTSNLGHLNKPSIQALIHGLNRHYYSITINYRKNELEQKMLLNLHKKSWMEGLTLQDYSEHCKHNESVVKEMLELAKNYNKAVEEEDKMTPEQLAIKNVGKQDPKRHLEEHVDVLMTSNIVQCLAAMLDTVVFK
Chain of USP7 (Q93009 whole entry, looked up): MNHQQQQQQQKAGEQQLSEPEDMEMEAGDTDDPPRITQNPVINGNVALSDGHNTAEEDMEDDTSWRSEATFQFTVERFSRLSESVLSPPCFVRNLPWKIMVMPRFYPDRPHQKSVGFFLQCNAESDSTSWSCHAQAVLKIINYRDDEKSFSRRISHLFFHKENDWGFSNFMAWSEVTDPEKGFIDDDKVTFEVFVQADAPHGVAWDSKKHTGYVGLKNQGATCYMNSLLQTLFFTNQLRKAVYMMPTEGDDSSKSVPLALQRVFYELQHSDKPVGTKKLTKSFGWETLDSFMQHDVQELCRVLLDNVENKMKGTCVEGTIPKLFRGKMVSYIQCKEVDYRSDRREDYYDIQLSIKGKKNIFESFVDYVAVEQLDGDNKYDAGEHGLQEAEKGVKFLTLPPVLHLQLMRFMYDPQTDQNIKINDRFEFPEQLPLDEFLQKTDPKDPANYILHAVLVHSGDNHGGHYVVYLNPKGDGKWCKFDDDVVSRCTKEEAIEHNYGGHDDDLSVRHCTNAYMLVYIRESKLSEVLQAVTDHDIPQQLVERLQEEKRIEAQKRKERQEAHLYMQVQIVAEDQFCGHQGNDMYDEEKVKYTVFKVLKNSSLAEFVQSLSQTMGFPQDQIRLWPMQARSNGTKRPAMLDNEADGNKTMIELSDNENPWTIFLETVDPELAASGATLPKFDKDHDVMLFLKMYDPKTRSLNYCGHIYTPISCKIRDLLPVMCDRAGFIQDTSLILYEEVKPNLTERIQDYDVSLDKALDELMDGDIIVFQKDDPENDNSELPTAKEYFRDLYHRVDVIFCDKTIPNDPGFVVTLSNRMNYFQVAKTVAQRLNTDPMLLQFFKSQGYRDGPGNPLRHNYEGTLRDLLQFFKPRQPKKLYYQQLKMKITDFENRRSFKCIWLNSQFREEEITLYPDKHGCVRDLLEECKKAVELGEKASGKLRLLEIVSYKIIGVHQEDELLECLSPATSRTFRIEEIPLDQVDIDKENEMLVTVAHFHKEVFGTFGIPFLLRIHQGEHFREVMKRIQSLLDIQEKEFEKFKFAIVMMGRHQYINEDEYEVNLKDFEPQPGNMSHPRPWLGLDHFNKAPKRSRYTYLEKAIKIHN
Chain of USP54 (Q70EL1 whole entry): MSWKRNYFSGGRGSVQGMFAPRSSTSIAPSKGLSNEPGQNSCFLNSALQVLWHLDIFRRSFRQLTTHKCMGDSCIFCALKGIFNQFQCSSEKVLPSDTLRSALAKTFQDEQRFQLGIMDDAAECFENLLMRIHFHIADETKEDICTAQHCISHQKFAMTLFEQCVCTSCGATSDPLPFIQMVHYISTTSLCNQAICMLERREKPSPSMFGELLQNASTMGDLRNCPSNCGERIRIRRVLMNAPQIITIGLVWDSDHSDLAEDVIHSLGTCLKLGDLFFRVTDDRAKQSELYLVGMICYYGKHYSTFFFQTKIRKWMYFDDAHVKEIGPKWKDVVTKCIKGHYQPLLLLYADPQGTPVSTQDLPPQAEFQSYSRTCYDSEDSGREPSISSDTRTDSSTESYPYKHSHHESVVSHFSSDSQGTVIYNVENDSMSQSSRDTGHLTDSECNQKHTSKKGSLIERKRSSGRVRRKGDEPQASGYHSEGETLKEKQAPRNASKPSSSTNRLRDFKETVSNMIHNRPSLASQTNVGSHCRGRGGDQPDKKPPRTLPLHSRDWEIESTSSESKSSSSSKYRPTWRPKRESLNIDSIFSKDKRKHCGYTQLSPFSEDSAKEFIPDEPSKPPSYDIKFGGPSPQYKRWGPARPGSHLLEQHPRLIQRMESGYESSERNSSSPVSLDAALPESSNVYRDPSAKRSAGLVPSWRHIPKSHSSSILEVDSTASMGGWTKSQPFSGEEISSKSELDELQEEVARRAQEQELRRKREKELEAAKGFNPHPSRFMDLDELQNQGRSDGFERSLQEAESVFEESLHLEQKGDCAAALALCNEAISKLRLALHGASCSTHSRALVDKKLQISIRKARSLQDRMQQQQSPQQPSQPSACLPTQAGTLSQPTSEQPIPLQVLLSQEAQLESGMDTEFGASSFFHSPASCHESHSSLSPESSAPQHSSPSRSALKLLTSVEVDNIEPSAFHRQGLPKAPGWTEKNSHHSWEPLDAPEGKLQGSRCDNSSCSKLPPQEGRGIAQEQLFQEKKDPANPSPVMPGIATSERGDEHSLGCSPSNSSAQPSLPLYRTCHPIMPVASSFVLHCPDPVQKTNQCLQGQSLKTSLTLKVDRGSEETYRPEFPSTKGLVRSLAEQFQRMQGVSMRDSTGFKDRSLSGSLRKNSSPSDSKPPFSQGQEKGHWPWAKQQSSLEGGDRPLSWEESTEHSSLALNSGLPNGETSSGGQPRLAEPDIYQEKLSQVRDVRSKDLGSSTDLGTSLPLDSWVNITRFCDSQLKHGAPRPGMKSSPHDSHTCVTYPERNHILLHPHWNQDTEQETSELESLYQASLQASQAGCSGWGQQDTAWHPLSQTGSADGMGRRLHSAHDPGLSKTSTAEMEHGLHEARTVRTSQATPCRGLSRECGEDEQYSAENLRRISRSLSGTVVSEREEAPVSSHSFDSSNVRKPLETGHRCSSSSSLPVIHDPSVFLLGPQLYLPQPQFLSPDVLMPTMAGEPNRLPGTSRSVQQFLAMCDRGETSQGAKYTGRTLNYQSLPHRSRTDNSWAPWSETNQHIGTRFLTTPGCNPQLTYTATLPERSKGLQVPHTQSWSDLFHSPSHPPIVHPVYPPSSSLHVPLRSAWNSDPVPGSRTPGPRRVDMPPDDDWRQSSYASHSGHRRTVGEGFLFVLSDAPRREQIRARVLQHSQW

CC(NC(=O)CCl)c1cc2n(n1)CCCC2.Cl (stereo not given)
inactive: USP42 0.487 | USP46 -0.0285 | USP47 0.43 | USP48 -0.017 | USP5 -0.437 | USP54 0.53 | USP7 -0.279 | USP8 0.0604 | USP9X -0.0806 | UniProt O00487 -0.00796

Cc1ccc(C)c(Oc2ccc(CNC(=O)CCl)cn2)c1.Cl
inactive: USP42 -0.119 | USP46 0.00613 | USP47 -0.424 | USP48 -0.619 | USP5 -0.165 | USP54 0.136 | USP7 -0.376 | USP8 -0.519 | USP9X -0.677 | UniProt O00487 -0.0677

Cc1nc(CC2CCN(C(=O)CCl)CC2)no1
inactive: USP42 0.631 | USP46 -0.332 | USP47 -0.726 | USP48 -0.576 | USP5 -0.492 | USP54 0.803 | USP7 -0.904 | USP8 -0.755 | USP9X -0.815 | UniProt O00487 -0.084
